Assay outcomes from PubChem.
This is one part of a sample in which hits are shown more often than they occur.
KDM5B inh: KDM5B demethylase inhibition | hit rate 2.6% among 220,000 | Potency, µM (doses to about 57.7 µM), most hits filed as inhibitors | Q9UGL1 | KDM5B demethylase, FDH-coupled NADH fluorescence (FDH is formaldehyde dehydrogenase); active means well fitted inhibition curve with a large enough effect; further: nearly all actives have a fitted effect of over 70% in size
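Coupled FDH/NAD⁺ fluorescence readout. KDM5BΔAP 200 nM final; compound titration, 10 min RT preincubation; substrate mix 12.5 µM H3K4me3, 25 µM 2-OG, 50 µM Fe(II), 100 µM ascorbate, 0.25 mM NAD⁺, 0.25 U/mL FDH; ΔRFU over 30 min.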
A number is an active result; 0 = inactive.

SMILES	KDM5B inh
Cc1ccc(S(=O)(=O)N2CCC(n3cnnc3C)CC2)cc1C	0
O=C1N(Cc2cccc(F)c2F)CCCC1(O)CNCc1cccc(F)c1 (stereo not given)	0
CCn1nc(C(=O)N(Cc2nc3ccccc3c(=O)[nH]2)C(C)C)c2ccccc2c1=O	0
N#Cc1cccnc1N1CCN(Cc2cn(-c3ccccc3)nn2)CC1	22µM
Cc1ccc(Cn2c(C3CCN(C(=O)c4ccc(C(C)(C)C)cc4)CC3)n[nH]c2=O)cc1	0
O=C(c1ccc(C(F)(F)F)cc1)N1CCC(N2CC3CC(C2)[C@H]2CCCC(=O)N2C3)CC1 (stereo not given in full)	0
Cn1cc(-c2ccncc2)cc1C(=O)NC1CCN(Cc2ccccc2)CC1	0
CCC(C(=O)NCc1nnc2ccc(-c3ccc(OC)cc3)nn12)c1ccccc1 (stereo not given)	25.1µM
CS(=O)(=O)N(Cc1cccnc1)C1CN(C(=O)c2ccc3cc[nH]c3c2)C1	32µM
O=C(NCc1nnc2cc(-c3nc(C4CC4)no3)ccn12)c1ccccc1Cl	22µM
O=C1Nc2ccc(Br)cc2C(=O)N2CCN(C(=O)C3CCNCC3)C[C@H]12	0
C#CCNC(=O)c1cc(-c2ccc([S+](C)(=O)[O-])cc2)nc2c1cnn2C	32µM
COc1ccc(C(C)=O)cc1CN1CCc2ccccc2C1	0
N#Cc1ccc(COc2ccccc2C(=O)Nc2ccccc2)cc1	0
CCCNC(=O)NNC(=O)C(CC)c1ccccc1 (stereo not given)	0
O=C(c1cc(-c2ccccc2)n[nH]1)N1CCc2c(nc(-c3ccccc3)[nH]c2=O)C1	0
O=C(CC1CC2CCC1C2)Nc1ccc(Br)cc1Cl (stereo not given)	0
Cc1ccc(NC(=O)C2CC(=O)N(c3n[nH]c4cccc(F)c34)C2)c(C)c1 (stereo not given)	22.4µM
CCCN(C(=O)Cn1nc(Cc2cccnc2)c2ccccc2c1=O)c1cccc(Cl)c1	0
CC1=C[C@@H](CNC(=O)c2ccccc2)[C@H](C(C)C)C[C@H]1Cc1nc2ccncc2[nH]1	0
O=C(NC1CC(c2nnc(CO)n2C2CC2)C1)c1cccn2cnnc12 (stereo not given)	28.2µM
COc1ccc(C(=O)Nc2cc(-c3nc4ccccc4o3)ccc2OC)cc1Cl	0
Cc1ccccc1-n1cc(CNC(=O)C(c2cccc(F)c2)N(C)C)cn1 (stereo not given)	0
O=C(O)CCC1CCN(c2cc(NC3CC3)ncn2)CC1	0
CCC(C(=O)NCCn1ccn2nc(-c3cccc(OC)c3)cc2c1=O)c1ccccc1 (stereo not given)	0
SMILES	KDM5B inh
COc1ccc(OC)c(CNC(=O)c2ccc(-c3ccc(N4CCSCC4)nc3)cc2)c1	0
Cc1ccccc1NC(=O)Cn1c(=O)c2c(ncn2CCC(C)C)n(Cc2ccccc2)c1=O	0
O=C(NCCN1CCCC1)c1ccc(-c2ccc(N3CCSCC3)nc2)cc1	25µM
O=C(NCc1ccc2c(c1)OCO2)C1CCCN1c1nc2ncccc2o1 (stereo not given)	0
Cc1ccccc1C(=O)N1CCC2(CCN(Cc3cnc[nH]3)CC2)C(CO)C1 (stereo not given)	0
COc1cccc(-c2ncc[nH]2)c1	0
Cn1c(=O)n(Cc2cccc(Br)c2)c(=O)c2c1ncn2Cc1ccccc1	0
COc1ccc(Nc2nc(C(=O)OCC(=O)c3ccc(Cl)cc3)cs2)cc1	0
O=C(O)c1cnc(-c2ccccc2)nc1	0
COc1ccc(-c2noc([C@@H]3CCCN3C(=O)c3ccc(OC)c(OC)c3)n2)cc1	0
N#Cc1cccc(CNCc2ccc(CN3CCCC3)cc2)c1	0
COc1ccc(-c2nc3cc(NC(=O)c4ccccc4Cl)ccc3o2)cc1OC	0
O=C(NCc1cccc(C(F)(F)F)c1)c1cnc(-c2ccccc2)nc1-c1ccncc1	0
Cc1cc(C)c(CNC(=O)c2nc(Nc3ccccc3)cc3[nH]ccc23)c(=O)[nH]1	16µM
O=C(c1ccccc1F)N1CCCn2cc(-c3ccccc3F)nc21	0
COCCN1Cc2ccc(Nc3ccc(OC)cc3)nc2C(C)(C(=O)Nc2ccccc2)C1 (stereo not given)	32µM
COc1ccc(C(=O)N[C@H]2CCN3C(=O)c4cc(Br)ccc4NC(=O)[C@@H]3C2)cc1	0
CCCN(Cc1cc(=O)[nH]c2c(OC)cccc12)C(=O)Nc1ccccc1OCC	0
CCn1nccc1-c1nc(-c2nnn3c2COC(c2ccc(C)cc2)C3)no1 (stereo not given)	0
CCc1noc(-c2cn(C3CCN(C(=O)c4cc(C)ccc4C)CC3)nn2)n1	0
COc1ncccc1CNC(=O)c1cnn(-c2ccc(F)cc2)c1-n1cccc1	0
O=C(Nc1nn2c(-c3ccccc3)nnc2s1)c1ccccc1F	0
CCn1c(CSc2nnc(C3CC3)n2C2CC2)nc2cc(S(=O)(=O)N(C)C)ccc21	0
Cc1cc(C)cc(NC(=O)C(Sc2ccc(S(=O)(=O)N3CCOCC3)cn2)c2ccccc2)c1 (stereo not given)	0
Clc1ccc(CNc2ncncc2-c2nc(-c3ccccc3)no2)cc1	0
SMILES	KDM5B inh
Cc1ccc(NC(=O)CCC2CCN(S(=O)(=O)c3ccccc3C)CC2)cc1F	0
Cc1ccc(C2=NC3(CCN(C(=O)c4ccc[nH]4)CC3)ON2)cc1	0
Cc1cccc(CN2CCN(C(=O)c3cnc4ccccn4c3=O)CC2=O)c1	32µM
CN(C)c1cccc(C(=O)N2CCCN(c3cc(-c4ccccc4)[nH]n3)CC2)c1	0
CC(=O)c1ccc(NC(=O)CSc2nnc(C(C)N3C(=O)COc4ccccc43)n2C)cc1 (stereo not given)	0
O=C(NC1CCS(=O)(=O)C1)C1CCN(c2cnn(Cc3ccccc3)c(=O)c2)C1 (stereo not given)	0
